This note sets out measurements from PubChem BioAssay (Tox21).

Unmarked numbers belong to inactive results. Inconclusive results are not listed. Active and inactive are the calls of the source. Unless noted, calls follow the shape of the full dose curve.

Assay [1] is described as follows: Nuclear factor erythroid 2-related factor 2/antioxidant responsive element (Nrf2/ARE) small molecule agonists: luciferase reporter gene qHTS assay in human keratinocytes (AID 1919969). Also: nearly all actives have a fitted effect of over 35% in size.
In assay [2] the target is Gonadotropin-releasing hormone receptor (Homo sapiens) (UniProt P30968). The experiment in a line: Human gonadotropin-releasing hormone receptor (GnRHR) small molecule agonists, calcium flux assay in GnRHR-HEK293 cells (AID 1920063). Also: nearly all actives have a fitted effect of over 35% in size. The method, boiled down: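 Intracellular calcium rise is the read-out: engineered human GnRHR HEK293 cells, dye-loaded, are exposed to DMSO-dissolved compounds and fluorescence at Ex/Em 480/540 is tracked for 3 min.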
Chain of Gonadotropin-releasing hormone receptor (Homo sapiens) (P30968 whole entry, looked up): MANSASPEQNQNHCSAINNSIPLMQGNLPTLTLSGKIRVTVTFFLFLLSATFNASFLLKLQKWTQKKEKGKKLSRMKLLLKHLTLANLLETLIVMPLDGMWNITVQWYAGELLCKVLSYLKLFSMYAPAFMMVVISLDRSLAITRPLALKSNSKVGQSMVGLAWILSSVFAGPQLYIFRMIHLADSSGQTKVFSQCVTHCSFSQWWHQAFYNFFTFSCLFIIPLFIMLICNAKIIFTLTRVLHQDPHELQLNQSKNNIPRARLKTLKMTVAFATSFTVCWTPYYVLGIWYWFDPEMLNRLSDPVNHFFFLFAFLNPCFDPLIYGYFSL
Background: Calcium flux is commonly read through the fluorescence of an indicator in the cells.

The target in assay [3] is KiSS-1 receptor (Homo sapiens) (UniProt Q969F8). The experiment in a line: Human kisspeptin (KISS1R) small molecule agonists, calcium flux assay in KISS1R-HEK293 cells (AID 1920064; active = well fitted activation curve with a large enough effect in the repeat runs). The method, boiled down:
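Concentration-response testing used 15 concentrations in triplicate on human KISS1R-expressing HEK293 cells. Calcium-dependent fluorescence (Ex/Em 480/540) was followed kinetically for 3 min after compound transfer.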

Assay [4] is described as follows: G protein-coupled receptor (GPCR) small molecule agonists, calcium flux assay: HEK293 wild type cell line counter screen (AID 1920065). The method in brief: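 Fluorescence intensity signals activation. After overnight (18 h) culture and a 1 h calcium dye load at 37 C, compounds are added by pin tool and the plate read at 480/540 nm for 3 min in 1 s steps.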
Assay [5] in a line: p53 small molecule agonists, cell-based qHTS assay with human liver microsomes (AID 1963577).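 Also: p53 response element beta-lactamase reporter cells with liver microsomes plus NADPH.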 The method, boiled down:
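HLM-supplemented p53RE-bla reporter assay: 16 h compound exposure at 37 C, microsomes and NADPH each 0.5 mg/mL final, read by fluorescence intensity.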
On the technique in general: Quantitative high-throughput screening tests each substance at several concentrations.

Assay [6] in a line: p53 small molecule agonists, cell-based qHTS assay with rat liver microsomes (AID 1963578). The method, boiled down:
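Quantitative HTS of the Tox21 10K library: p53RE-bla cells, rat liver microsomes plus NADPH at 0.5 mg/mL final each, 16 h at 37 C, beta-lactamase fluorescence detection.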

A short description of assay [7]: p53 small molecule agonists, cell-based qHTS assay with human liver microsomes: qHTS cell viability counter screen (AID 1963579). Also: nearly all actives have a fitted effect of over 45% in size. The method, boiled down:
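Viability of p53RE-bla cells is measured as CellTiter-Glo luminescence following a 16 h, 37 C incubation with compound, liver microsomes from human donors and NADPH.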

Assay [8] in a line: p53 small molecule agonists, cell-based qHTS assay with rat liver microsomes: qHTS cell viability counter screen (AID 1963580). Also: nearly all actives have a fitted effect of over 45% in size. The method in brief:
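Luminescent ATP readout (CellTiter-Glo, 30 min at room temperature) reports viability of p53RE-bla HCT-116 cells after 16 h at 37 C with test compounds under metabolic activation by rat liver microsomes and NADPH at 0.5 mg/mL final each.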

Assay [9] is described as follows: p53 small molecule agonists, cell-based qHTS assay: qHTS cell viability counter screen (AID 1963581). Also: nearly all actives have a fitted effect of over 45% in size. The method in brief: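 Luminescence from CellTiter-Glo, reflecting ATP content, serves as the cytotoxicity measure; it is taken after the 2 h reporter substrate step in HCT-116 p53RE-bla cells dosed for 16 h at 37 C.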
A short description of assay [10]: p53 small molecule agonists, cell-based qHTS assay (AID 1963582; active = well fitted activation curve with a large enough effect in the signal ratio in the repeat runs, not every such curve was filed as active; the % refers to the signal ratio). The method in brief:
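After plating, p53RE-bla cells sat 5 h in the incubator; compounds or DMSO vehicle were pinned in; a 16 h incubation at 37 C followed; FRET substrate was added and, 2 h later at RT, fluorescence was measured.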

Assay [11] concerns the target Muscarinic acetylcholine receptor M1 (Homo sapiens) (UniProt P11229). The experiment in a line: Cholinergic receptor muscarinic 1 (CHRM1) small molecule agonists, cell-based qHTS assay (AID 1963589). Also: nearly all actives have a fitted effect of over 35% in size. The method in brief:
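Fluorescent calcium dye reports M1 activation in stably transfected CHO cells. Compounds, 15 concentrations, added after 1 h dye loading at 37 C; kinetic reading at 1 sec intervals.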

Assay [12] can be described thus: cAMP Responsive Elements (CRE) small molecule agonists, cell-based qHTS assay (AID 1963590). The method in brief: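 Compound exposure lasted 3 h at 37 C/5% CO2 in CRE-bla HEK 293T cells grown in assay medium with 10% dialyzed FBS and 25 mM HEPES. Reporter signal came from LiveBLAzer B/G FRET substrate, 2 h, room temperature.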
The nature of assay [13]: cAMP Responsive Elements (CRE) small molecule antagonists, cell-based qHTS assay (AID 1963591; active = well fitted inhibition curve with a large enough effect in the signal ratio in the repeat runs, not every such curve was filed as active; the % refers to the signal ratio). The method, boiled down:
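Stimulation used NKH477 at a final 0.25 uM for 3 h in compound-treated CRE-bla HEK293T cells, seeded 18 h beforehand. Reporter activity was measured with LiveBLAzer B/G FRET substrate after 2 h at room temperature.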

Assay [14] concerns the target 5-hydroxytryptamine receptor 2A (Homo sapiens) (UniProt P28223). As to the kind of experiment: 5-hydroxytryptamine receptor 2A (HTR2A) small molecule agonists, cell-based qHTS assay (AID 1963587). Also: nearly all actives have a fitted effect of over 30% in size. The method in brief:
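HTR2A-CHO cells, plated 18 h at 37 C/5% CO2, dye-loaded 1 h at 37 C; compounds in DMSO added by pin tool (agonist mode). Intracellular calcium flux read as kinetic fluorescence on FDSS over 2 min at 1 s intervals.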

Assay [15] concerns the target Muscarinic acetylcholine receptor M1 (Homo sapiens) (UniProt P11229). As to the kind of experiment: Cholinergic receptor muscarinic 1 (CHRM1) small molecule antagonists, cell-based qHTS assay (AID 1963588). Also: nearly all actives have a fitted effect of over 40% in size. Also: potency is read from the fitted curve at half-maximal effect. The method in brief: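 Compounds were tested at 15 concentrations in three independent runs. Dye-loaded CHRM1-CHO cells were exposed 5 min at room temperature before stimulation by acetylcholine added at 50nM. Intracellular calcium was read kinetically on FDSS for 3 min.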

The target of assay [16] is Beta-2 adrenergic receptor (Homo sapiens) (UniProt P07550). The experiment in a line: Adrenergic beta2 receptor (ADRB2) small molecule antagonists, cell-based qHTS assay (AID 1963592). Also: series mostly up to about 92 µM; nearly all actives have a fitted effect of over 50% in size. The method in brief:
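Assay format: CHO-ADRB2 cells, 18-20hr seeding at 37C/5% CO2, then compound plus 1nM isoproterenol agonist mix for 0.5hr RT. Homogeneous time-resolved fluorescence cAMP detection after 1hr, expressed as 665/615 nm ratio.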

Assay [17] concerns the target D(2) dopamine receptor (Homo sapiens) (UniProt P14416). The experiment in a line: Dopamine D2 receptor (DRD2) small molecule agonists, cell-based qHTS assay (AID 1963594). Also: nearly all actives have a fitted effect of over 35% in size. The method, boiled down:
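HEK293 cells stably expressing DRD2 were cultured 24 h at 37 C, then given Ro20-1724 (0.1 mM final) and compounds for 10 min at room temperature. NKH477 (200nM) was then added for 30 min. cAMP was read by HTRF.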

Assay [18] has the same target. As to the kind of experiment: Dopamine D2 receptor (DRD2) small molecule antagonists, cell-based qHTS assay (AID 1963595; active = well fitted inhibition curve with a large enough effect in the signal ratio in the repeat runs, with a control signal flat; the % refers to the signal ratio). The method in brief:
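Readout: HTRF cAMP, cAMP-d2 competing with cellular cAMP for anti-cAMP cryptate, read after 1 h. Cells: DRD2-HEK293. Conditions: 0.1 mM Ro20-1724, 12 nM quinpirole, 200 nM NKH477, 30 min RT.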

For assay [19], the target named is 5-hydroxytryptamine receptor 2A (Homo sapiens) (UniProt P28223). As to the kind of experiment: 5-hydroxytryptamine receptor 2A (HTR2A) small molecule antagonists, cell-based qHTS assay (AID 1963586). Also: nearly all actives have a fitted effect of over 45% in size. Also: potency is read from the fitted curve at half-maximal effect. The method, boiled down:
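CHO cells stably expressing human HTR2A were plated for 18 h at 37 C, then loaded with calcium dye for 1 h. Compounds were preincubated 5 min at room temperature before DOI (4 nM solution) was added. Kinetic fluorescence was read for 3 min.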

Assay [20] concerns the target Beta-2 adrenergic receptor (Homo sapiens) (UniProt P07550). The experiment in a line: Adrenergic beta2 receptor (ADRB2) small molecule agonists, cell-based qHTS assay (AID 1963593).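 Also: CHO cells stably overexpressing human ADRB2.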 The method in brief:
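CHO cells stably over-expressing ADRB2 were plated overnight at 37C, then dosed with compounds plus a stimulation mix containing 100uM IBMX and 25uM Ro-20-1724 for 0.5hr at room temperature. cAMP was measured by HTRF competition, 1hr.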
% is scaled to controls: 0 for no effect and ±100 for the full control effect.

Chain of KiSS-1 receptor (Homo sapiens) (Q969F8 whole entry, looked up): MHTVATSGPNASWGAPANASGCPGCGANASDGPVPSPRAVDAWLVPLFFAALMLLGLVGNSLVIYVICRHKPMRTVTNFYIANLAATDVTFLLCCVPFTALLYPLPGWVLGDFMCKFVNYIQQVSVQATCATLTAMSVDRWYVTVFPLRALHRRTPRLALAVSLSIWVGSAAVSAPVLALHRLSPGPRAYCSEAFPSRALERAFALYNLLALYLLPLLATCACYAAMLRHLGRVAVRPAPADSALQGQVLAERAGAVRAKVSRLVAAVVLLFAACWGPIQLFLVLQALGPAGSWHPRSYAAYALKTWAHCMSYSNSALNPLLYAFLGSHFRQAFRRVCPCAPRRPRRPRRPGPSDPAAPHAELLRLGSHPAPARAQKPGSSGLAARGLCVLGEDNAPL
Chain of Beta-2 adrenergic receptor (Homo sapiens) (P07550 whole entry, looked up): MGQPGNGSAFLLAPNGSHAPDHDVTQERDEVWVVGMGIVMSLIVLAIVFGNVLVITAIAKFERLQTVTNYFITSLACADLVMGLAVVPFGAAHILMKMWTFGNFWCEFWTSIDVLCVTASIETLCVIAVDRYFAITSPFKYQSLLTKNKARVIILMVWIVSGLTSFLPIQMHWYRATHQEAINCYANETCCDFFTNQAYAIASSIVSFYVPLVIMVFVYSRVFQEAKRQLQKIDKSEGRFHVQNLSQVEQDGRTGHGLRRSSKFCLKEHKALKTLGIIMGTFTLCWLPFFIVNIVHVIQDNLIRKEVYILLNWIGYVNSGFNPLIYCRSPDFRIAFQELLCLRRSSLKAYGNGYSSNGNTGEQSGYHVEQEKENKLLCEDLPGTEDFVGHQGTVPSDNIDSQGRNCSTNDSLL
Chain of D(2) dopamine receptor (Homo sapiens) (P14416 whole entry, looked up): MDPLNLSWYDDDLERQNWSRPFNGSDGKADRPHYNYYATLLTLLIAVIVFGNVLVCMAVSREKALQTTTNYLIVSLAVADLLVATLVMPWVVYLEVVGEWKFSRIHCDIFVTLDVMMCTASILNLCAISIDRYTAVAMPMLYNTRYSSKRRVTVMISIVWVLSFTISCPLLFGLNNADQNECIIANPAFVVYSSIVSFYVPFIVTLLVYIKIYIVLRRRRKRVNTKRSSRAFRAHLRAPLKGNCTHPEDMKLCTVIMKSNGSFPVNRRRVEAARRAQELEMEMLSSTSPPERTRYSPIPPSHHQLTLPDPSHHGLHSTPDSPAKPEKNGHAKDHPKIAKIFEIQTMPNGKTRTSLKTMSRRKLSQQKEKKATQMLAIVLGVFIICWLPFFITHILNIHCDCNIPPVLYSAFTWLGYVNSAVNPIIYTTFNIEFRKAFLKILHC
Chain of Muscarinic acetylcholine receptor M1 (Homo sapiens) (P11229 whole entry, looked up): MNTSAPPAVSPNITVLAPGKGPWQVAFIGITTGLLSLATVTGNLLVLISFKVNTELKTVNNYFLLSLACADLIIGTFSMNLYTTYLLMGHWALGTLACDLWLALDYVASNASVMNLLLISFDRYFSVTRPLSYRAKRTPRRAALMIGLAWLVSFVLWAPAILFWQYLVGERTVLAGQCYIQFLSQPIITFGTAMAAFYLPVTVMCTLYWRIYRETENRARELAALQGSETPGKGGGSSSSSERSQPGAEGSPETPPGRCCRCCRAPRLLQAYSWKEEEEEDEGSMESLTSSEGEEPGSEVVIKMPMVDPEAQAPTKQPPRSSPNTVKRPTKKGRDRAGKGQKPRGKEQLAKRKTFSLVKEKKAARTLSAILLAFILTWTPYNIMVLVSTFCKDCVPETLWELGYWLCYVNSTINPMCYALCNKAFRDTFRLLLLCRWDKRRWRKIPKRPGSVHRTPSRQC
Chain of 5-hydroxytryptamine receptor 2A (Homo sapiens) (P28223 whole entry, looked up): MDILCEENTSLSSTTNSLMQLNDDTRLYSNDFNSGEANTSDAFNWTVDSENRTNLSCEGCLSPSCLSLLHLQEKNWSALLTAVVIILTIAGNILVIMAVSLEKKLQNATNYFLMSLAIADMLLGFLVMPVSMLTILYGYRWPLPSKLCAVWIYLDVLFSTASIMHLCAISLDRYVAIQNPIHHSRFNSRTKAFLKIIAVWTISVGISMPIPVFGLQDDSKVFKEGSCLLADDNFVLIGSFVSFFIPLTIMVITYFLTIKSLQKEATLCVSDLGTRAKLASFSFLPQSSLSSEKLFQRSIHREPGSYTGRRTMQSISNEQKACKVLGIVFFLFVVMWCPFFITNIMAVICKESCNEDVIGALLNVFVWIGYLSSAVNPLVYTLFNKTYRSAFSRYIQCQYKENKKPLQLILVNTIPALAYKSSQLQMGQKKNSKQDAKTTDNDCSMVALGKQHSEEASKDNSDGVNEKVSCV

In the case of `CCOc1ccccc1O[C@H](c1ccccc1)[C@H]1CNCCO1`, the Potency entry in assay [1], in assay [2], in assay [5], in [6], in assay [7] and in [8] was “inactive” each time. Further, the Potency result in [9], in assay [10], in assay [11], in [12] and in assay [13] was “inactive” throughout. The outcome in [3] and in assay [4] was inactive.
`Cc1cccc(C)n1`: the Potency entry in assay [1], in assay [2], in assay [5], in assay [6], in assay [7] and in assay [8] was “inactive” throughout. The Potency entry in assay [9], in assay [10], in assay [14], in assay [15], in [11] and in [12] was “inactive” throughout. Further, the Potency result in [13], in [16], in assay [17] and in [18] was “inactive” throughout. The outcome in assay [3] and in assay [4] was inactive.
As for `COC(=O)C1CC(=O)C(C(=O)OC)CC1=O` (centres undefined), the activity, positive = activation in assay [1] is -3.71% [at 8.39 µM]. Moreover, the activity change in assay [2] was 0.483% [at 5.22 µM, stronger effect = higher value]. For the same compound, the activation is 0.0459% [at 6.97 µM] in [3]; -0.0233% [at 5.23 µM] in assay [4]; -0.316% [at 5.99 µM] in [5]; -0.919% [at 5.99 µM] in assay [6]; -3.72% [at 5.99 µM] in assay [10]; 7.2% [at 7.02 µM] in [14]. The activation in [11] is 0.037% [at 6.97 µM]; in assay [12] it was 0.379% [at 8.39 µM]; in assay [17], -0.218% [at 8.39 µM]. Besides, the activity change, negative = cytotoxicity in [7] was -6.82% [at 5.99 µM]; in assay [8], -4.56% [at 5.99 µM]; in [9], -4.07% [at 5.99 µM]. For the same compound, the activity, negative = inhibition in [15] is 62.7% [at 5.58 µM]. The activity change, negative = inhibition in assay [13] is -7.12% [at 8.39 µM]; in [16], 3.63% [at 8.39 µM]; in assay [18], -0.133% [at 8.38 µM].
With `CCN(CC)CCOC(=O)C(c1ccccc1)c1ccccc1`, the Potency result in [1], in [2], in [5], in assay [6], in assay [7] and in [8] was “inactive” each time. The Potency entry in [9], in assay [10], in [11], in assay [12] and in assay [17] was “inactive” in each case. For the same compound, the outcome in assay [3] and in assay [4] was inactive. The figures for the Potency in assay [19] and in assay [15] were 7.29 µM (active) and 0.0103 µM (active), respectively.
Regarding `CCC(=O)Nc1ccc(O)cc1`, the Potency result in [1], in [2], in assay [5], in [6], in assay [7] and in assay [8] was “inactive” each time. For the same compound, the Potency entry in [9], in assay [10], in [19], in assay [15], in assay [11] and in assay [12] was “inactive” each time. Moreover, the Potency result in [13], in [17] and in assay [18] was “inactive” throughout. Moreover, the outcome in [3] and in assay [4] was inactive.
With `CCN1CC(CCN2CCOCC2)C(c2ccccc2)(c2ccccc2)C1=O` (centres undefined), the Potency entry in [1], in assay [2], in assay [5], in assay [6], in [7] and in assay [8] was “inactive” throughout. Further, the Potency result in [9], in [10], in assay [12], in [13], in assay [16] and in assay [17] was “inactive” throughout. Moreover, the Potency entry in assay [18] was “inactive”. Moreover, the result in assay [3] and in assay [4] was inactive.
Regarding `O=[N+]([O-])c1ccc(CO)cc1`, the Potency entry in assay [1], in assay [2], in [5], in [6], in assay [7] and in assay [8] was “inactive” throughout. In addition, the Potency result in assay [9], in assay [10], in [14], in [15], in assay [11] and in assay [12] was “inactive” each time. For the same compound, the Potency entry in [13], in assay [20], in assay [17] and in assay [18] was “inactive” each time. For the same compound, the result in assay [3] and in assay [4] was inactive.
